SW480 rereplic – A quantitative high throughput screen for small molecules that induce DNA re-replication in SW480 colon adenocarcinoma cells | SW480 DNA re-replication, Hoechst DNA content imaging, 48 h | Potency, µM (highest dose often 46.1 µM), hits mostly activators | hit rate 1.8% among 340,000 | AID 624297, 2012; further: nearly all actives have a fitted effect of over 55% in size
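250 cells/well; 23 nL cpd via pin tool; 48 hr, 37 C, 5% CO2; Hoechst 40 min; imager read of total nuclear intensity, ex 405/em 500-530 nm.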
MCF10A rerep – A quantitative high throughput screen for small molecules that induce DNA re-replication in MCF 10a normal breast cells; MCF 10A DNA re-replication, Hoechst nuclear intensity, 48 h; Potency, µM (top dose mostly 46.1 µM), most hits filed as activators; hit rate 2.9% among 350,000; AID 624296, 2012; further: nearly all actives have a fitted effect of over 50% in size
KB-3-1 tox – qHTS assay for MDR1-selective chemotherapeutics: Primary screen using the parental adenocarcinoma cell KB-3-1; KB-3-1 viability, CellTiter-Glo ATP luminescence, 72 h; Potency, µM (titrated, usually from 46.1 µM), usual class: cytotoxic; hit rate 1.4% among 400,000; AID 1347075, 2019; further: nearly all actives have a fitted effect of over 60% in size
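Here the drug-naive KB-3-1 line serves as comparator for MDR sub-line selectivity; cells received compound titrations, 72 h at 37 °C, then CellTiter-Glo readout.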
KB-V1 cytotox – qHTS assay for MDR1-selective chemotherapeutics: Primary screen using the drug-selected MDR subline cells KB-V1 | KB-V1 MDR cells viability, CellTiter-Glo, 72 h | Potency, µM (titrated, usually from 46.1 µM), hits mostly cytotoxic | hit rate 3.4% among 400,000 | AID 1347076, 2019; further: nearly all actives have a fitted effect of over 60% in size
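Cytotoxicity via CellTiter-Glo luminescence after 72 h compound exposure at 37 degrees C. Cells: drug-selected KB-V1 line, DMEM phenol-red free plus 10% FBS. Compounds tested at multiple concentrations; normalized data fitted to concentration-effect curves.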
IL1B secr inh – qHTS for Inhibitors of Inflammasome Signaling: IL-1-beta AlphaLISA Primary Screen; THP-1 LPS/ATP IL-1B secretion, AlphaLISA, 16 h; stronger effect = lower value; hit rate 4.7% among 360,000; AID 743279, 2014; activity change, % at 57.5 µM; in the data active means activity change below about -50%; inconclusive means mostly about -30% to -49%
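THP-1 cells pretreated 1 hr with compounds (up to 57.5 uM final), then stimulated with LPS (250 ng/mL final) plus ATP (1.25 mM final); secreted IL-1B measured by AlphaLISA after 16 hr, decreased signal indicating inhibition.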
Each line names hits and unclear results; the compound was inactive in the other large screens. Sampled rows, rich in hits. Any-hit rate of the full collection: about 9.9%. Unless noted, the call rests on the fitted dose curve; in most records, active means well fitted curve in the direction sought with a large enough effect; inconclusive means small, poorly fitted or top-dose-only effect, or another doubt; inactive means no such curve, though single readings can be large; an effect the other way counts as inactive or inconclusive.

CCCc1nc2c3ccccc3ccn2c1Cc1cccc(F)c1	none (no result: SW480 rereplic, MCF10A rerep)
CC(C)(C)n1ncc(Oc2ccccc2[N+](=O)[O-])c(Cl)c1=O	SW480 rereplic inconclusive, KB-V1 cytotox 18.4µM
O=C(/C=C/c1ccco1)Nc1nc(-c2ccccn2)cs1	SW480 rereplic inconclusive
CCOC(=O)COc1cc(Br)c(/C=N/Nc2ccccc2)cc1OC	MCF10A rerep inconclusive, KB-3-1 tox inconclusive, IL1B secr inh -93
Cc1nc(S(=O)(=O)Cc2ccc(Cl)cc2)nc2c1CCC2	none
CCOC(=O)Nc1ccc(Oc2ccccc2)cc1	none
COc1cc(-c2noc(C)c2C(=O)NCC[C@@H]2CCCN2C)cc(OC)c1OC	none
CC1Cc2ccccc2N1C(=O)CSc1nnc(-c2cccc(Cl)c2)o1 (centres undefined)	none (no result: SW480 rereplic, MCF10A rerep, IL1B secr inh)
Cc1nn(-c2ccccc2)c(Cl)c1/C=N/NC(=O)CNC(=O)c1ccccc1Cl	SW480 rereplic inconclusive, MCF10A rerep inconclusive
CC1CCCCN1C(=O)c1cccc(NC2=C(Cl)C(=O)N(Cc3ccccc3)C2=O)c1 (centres undefined)	SW480 rereplic inconclusive, MCF10A rerep 23.1µM, KB-3-1 tox inconclusive, KB-V1 cytotox inconclusive, IL1B secr inh -88.1
COc1ccc(S(=O)(=O)N(C)C)cc1NC(=O)c1ccc(OCC2CCCO2)cc1 (centres undefined)	none (no result: SW480 rereplic, MCF10A rerep)
COc1ccc(-c2c(S(=O)(=O)c3ccccc3)cnn2-c2ccccc2)cc1	KB-3-1 tox inconclusive, KB-V1 cytotox 23µM
CC(=O)Nc1ccc(/C=C2\C=Cc3ccccc32)cc1	none (no result: SW480 rereplic, MCF10A rerep, IL1B secr inh)
CS(=O)(=O)N(CC(=O)NCCSCc1ccccc1)c1cc(C(F)(F)F)ccc1Cl	KB-V1 cytotox inconclusive (no result: SW480 rereplic, MCF10A rerep, IL1B secr inh)
O=S(=O)(Nc1ccc(-c2nc3cccnc3s2)cc1)c1cccs1	MCF10A rerep 6.5µM
O=C(NC1CCCN(Cc2ccccc2F)C1)c1cccs1 (centres undefined)	none
C/C=C/c1ccc(OCCOc2cccc3cccnc23)c(OC)c1	SW480 rereplic inconclusive, MCF10A rerep inconclusive, IL1B secr inh -62
CCOC(=O)c1c(NC(=O)c2cccnc2)sc(C)c1C	IL1B secr inh -54.1
O=[N+]([O-])c1ccc(N/N=C\c2cccn2-c2ccccc2)nc1	SW480 rereplic inconclusive, MCF10A rerep 14.6µM, KB-3-1 tox inconclusive, KB-V1 cytotox inconclusive
O=C1c2ccccc2C(=O)N1CCCCSc1nnc(-c2ccc(OC(F)F)cc2)o1	KB-V1 cytotox 3.3µM
CC1CCCCN1C(=O)c1ccc(C(=O)c2ccccc2)cc1 (centres undefined)	none
COC(=O)c1sccc1NC(=O)c1cc2c(s1)CCCC2	MCF10A rerep inconclusive, KB-V1 cytotox 15µM
CCOC(=O)c1ccccc1NC(=O)COC(=O)c1cc([N+](=O)[O-])ccc1N1CCOCC1	KB-V1 cytotox inconclusive, IL1B secr inh inconclusive
CCN1CCN(c2ccc(S(=O)(=O)N3CCCCC3)cc2NC(=O)Cc2c(F)cccc2Cl)CC1	IL1B secr inh -63
O=C(Nc1nnc(-c2ccncc2)s1)NC12CC3CC(CC(C3)C1)C2	none (no result: SW480 rereplic, MCF10A rerep, IL1B secr inh)
Cc1cccc(C)c1NC(=O)CNC(=O)c1c(C)nn(-c2ccccc2)c1Cl	none
Cc1ccc(Cl)cc1-n1nnc(-c2nc(-c3ccc4c(c3)OCO4)no2)c1C	none (no result: SW480 rereplic, MCF10A rerep, IL1B secr inh)
COc1ccc(CNC(=O)c2nc(Cn3nc(C)c(Br)c3C)no2)cc1OC	none (no result: SW480 rereplic, MCF10A rerep, IL1B secr inh)
CC(C)Oc1cccc(C(=O)C2CCCN(C(=O)c3cc(C(F)(F)F)[nH]n3)C2)c1 (centres undefined)	KB-3-1 tox inconclusive, KB-V1 cytotox 21µM, IL1B secr inh -54
CN1CCN(S(=O)(=O)c2ccc(NC(=O)c3ccccc3Cl)cc2)CC1	none
CCOc1ccc(C(=O)NCc2ccco2)cc1Cl	none

Bioassay records (PubChem)
